The record followed here is ChEMBL document CHEMBL1961873, “Compounds: GSK PKIS; Assays: Nanosyn kinase panel” (2012).

The target of test [1] is Fibroblast growth factor receptor 4 (Homo sapiens) (UniProt P22455). The note with it: at 1 µM.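 Note: reported figure is the averaged percent inhibition of FGFR4, from the GSK PKIS kinase screening panel.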
Test [2] concerns the target Tyrosine-protein kinase Fgr (Homo sapiens) (UniProt P09769). The settings on record: at 0.1 µM.
The target is the same in test [3]. The note with it: at 1 µM.
Test [4] deals with Vascular endothelial growth factor receptor 1 (Homo sapiens) (UniProt P17948). The settings on record: at 0.1 µM.
Test [5] shares this target. The settings on record: at 1 µM.
For test [6], the target named is Receptor-type tyrosine-protein kinase FLT3 (Homo sapiens) (UniProt P36888). The settings on record: at 0.1 µM.
Test [7] shares this target. The settings on record: at 1 µM.
The subject of test [8] is T1, Receptor-type tyrosine-protein kinase FLT3 (Homo sapiens), P36888 [D835Y].
T1 sequence (whole entry): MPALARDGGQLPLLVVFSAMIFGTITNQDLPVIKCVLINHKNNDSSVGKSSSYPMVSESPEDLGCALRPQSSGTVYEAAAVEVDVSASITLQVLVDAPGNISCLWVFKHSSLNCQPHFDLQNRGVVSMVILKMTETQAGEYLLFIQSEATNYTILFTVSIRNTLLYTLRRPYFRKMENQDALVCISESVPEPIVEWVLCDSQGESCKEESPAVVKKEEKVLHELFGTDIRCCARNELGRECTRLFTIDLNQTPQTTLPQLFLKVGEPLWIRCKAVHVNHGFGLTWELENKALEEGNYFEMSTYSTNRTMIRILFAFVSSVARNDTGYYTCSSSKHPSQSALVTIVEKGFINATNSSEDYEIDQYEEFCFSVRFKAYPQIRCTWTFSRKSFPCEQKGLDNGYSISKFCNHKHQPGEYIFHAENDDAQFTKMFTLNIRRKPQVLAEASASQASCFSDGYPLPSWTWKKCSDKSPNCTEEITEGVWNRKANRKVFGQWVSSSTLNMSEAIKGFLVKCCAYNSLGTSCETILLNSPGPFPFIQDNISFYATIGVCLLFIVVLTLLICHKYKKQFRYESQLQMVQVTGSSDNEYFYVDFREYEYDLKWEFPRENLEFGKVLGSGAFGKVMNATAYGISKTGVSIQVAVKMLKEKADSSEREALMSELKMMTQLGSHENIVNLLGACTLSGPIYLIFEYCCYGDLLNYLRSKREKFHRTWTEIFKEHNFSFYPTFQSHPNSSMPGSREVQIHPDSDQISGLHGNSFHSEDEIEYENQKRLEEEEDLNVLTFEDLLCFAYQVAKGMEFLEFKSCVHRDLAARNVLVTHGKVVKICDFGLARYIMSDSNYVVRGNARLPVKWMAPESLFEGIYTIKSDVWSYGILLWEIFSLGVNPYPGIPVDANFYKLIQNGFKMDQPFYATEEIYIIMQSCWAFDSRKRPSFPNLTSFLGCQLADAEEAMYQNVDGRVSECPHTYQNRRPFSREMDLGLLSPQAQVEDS
The settings on record: at 0.1 µM.

Test [9] has as its target Non-receptor tyrosine-protein kinase TYK2 (Homo sapiens) (UniProt P29597). The settings on record: at 1 µM.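 Note: values are mean percent inhibition of TYK2 kinase.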
Test [10] deals with T2, Tyrosine-protein kinase receptor TYRO3 (Homo sapiens) (UniProt Q06418).
T2 sequence (whole entry): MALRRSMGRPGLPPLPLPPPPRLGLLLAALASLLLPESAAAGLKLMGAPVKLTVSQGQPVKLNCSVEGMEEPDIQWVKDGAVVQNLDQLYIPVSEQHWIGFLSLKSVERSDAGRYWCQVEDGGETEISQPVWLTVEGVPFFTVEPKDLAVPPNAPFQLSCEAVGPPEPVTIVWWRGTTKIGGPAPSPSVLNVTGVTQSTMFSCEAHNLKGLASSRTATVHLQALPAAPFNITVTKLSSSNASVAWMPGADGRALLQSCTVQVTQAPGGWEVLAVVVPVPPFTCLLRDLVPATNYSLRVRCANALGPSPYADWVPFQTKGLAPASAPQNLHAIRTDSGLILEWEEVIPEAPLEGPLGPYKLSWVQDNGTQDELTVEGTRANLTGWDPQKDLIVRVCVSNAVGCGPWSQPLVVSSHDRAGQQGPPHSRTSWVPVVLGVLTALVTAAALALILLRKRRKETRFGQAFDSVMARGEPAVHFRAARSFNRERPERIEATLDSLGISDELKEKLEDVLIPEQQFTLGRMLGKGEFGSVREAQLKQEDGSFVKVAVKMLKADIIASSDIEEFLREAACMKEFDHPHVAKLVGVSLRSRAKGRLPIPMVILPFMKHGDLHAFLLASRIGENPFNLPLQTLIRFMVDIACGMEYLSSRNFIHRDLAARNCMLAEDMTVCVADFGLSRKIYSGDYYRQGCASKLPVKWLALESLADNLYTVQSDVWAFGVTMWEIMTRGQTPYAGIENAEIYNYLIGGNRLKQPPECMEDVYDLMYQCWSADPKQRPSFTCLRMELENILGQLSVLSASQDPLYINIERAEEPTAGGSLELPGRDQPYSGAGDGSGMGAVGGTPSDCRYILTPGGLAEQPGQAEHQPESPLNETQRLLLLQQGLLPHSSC
The note with it: at 0.1 µM.

In general, inhibition refers to the change of the read-out against control, counted positive when it falls.

Sequence of Vascular endothelial growth factor receptor 1 (Homo sapiens) (P17948 whole entry): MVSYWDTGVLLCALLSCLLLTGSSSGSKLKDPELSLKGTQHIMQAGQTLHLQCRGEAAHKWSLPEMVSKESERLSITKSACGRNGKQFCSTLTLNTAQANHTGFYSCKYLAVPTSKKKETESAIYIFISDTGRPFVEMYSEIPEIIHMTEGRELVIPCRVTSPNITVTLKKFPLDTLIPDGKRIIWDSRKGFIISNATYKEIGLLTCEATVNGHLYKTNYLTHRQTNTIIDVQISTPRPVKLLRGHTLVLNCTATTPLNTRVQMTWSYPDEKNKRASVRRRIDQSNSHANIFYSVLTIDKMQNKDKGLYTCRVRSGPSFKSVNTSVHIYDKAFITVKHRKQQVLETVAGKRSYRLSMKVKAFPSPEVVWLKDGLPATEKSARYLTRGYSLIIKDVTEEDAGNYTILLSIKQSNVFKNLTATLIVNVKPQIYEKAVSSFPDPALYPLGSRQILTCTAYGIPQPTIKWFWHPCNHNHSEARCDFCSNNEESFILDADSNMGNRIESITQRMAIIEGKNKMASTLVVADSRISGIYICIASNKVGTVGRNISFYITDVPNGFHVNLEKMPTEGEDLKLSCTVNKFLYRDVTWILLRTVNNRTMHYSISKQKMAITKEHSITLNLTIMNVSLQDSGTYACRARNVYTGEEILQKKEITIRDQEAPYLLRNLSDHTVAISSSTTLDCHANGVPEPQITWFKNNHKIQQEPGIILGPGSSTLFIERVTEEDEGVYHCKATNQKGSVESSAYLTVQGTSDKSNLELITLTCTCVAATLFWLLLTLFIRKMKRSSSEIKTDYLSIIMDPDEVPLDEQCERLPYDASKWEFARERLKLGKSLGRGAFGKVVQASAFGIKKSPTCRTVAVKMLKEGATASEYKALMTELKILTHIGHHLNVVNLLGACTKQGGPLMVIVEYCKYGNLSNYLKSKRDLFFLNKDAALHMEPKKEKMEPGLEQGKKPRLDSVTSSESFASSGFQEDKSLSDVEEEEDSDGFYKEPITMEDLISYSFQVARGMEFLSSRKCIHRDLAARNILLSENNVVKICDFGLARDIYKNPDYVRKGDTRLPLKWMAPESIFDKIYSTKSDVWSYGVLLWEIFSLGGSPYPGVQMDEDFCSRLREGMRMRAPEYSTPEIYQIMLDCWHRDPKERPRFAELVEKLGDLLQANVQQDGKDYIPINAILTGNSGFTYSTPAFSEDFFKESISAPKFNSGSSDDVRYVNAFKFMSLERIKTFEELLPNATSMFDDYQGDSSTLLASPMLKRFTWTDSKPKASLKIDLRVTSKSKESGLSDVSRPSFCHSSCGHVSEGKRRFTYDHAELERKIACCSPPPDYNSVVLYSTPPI
Sequence of Fibroblast growth factor receptor 4 (Homo sapiens) (P22455 22-802 limits assumed): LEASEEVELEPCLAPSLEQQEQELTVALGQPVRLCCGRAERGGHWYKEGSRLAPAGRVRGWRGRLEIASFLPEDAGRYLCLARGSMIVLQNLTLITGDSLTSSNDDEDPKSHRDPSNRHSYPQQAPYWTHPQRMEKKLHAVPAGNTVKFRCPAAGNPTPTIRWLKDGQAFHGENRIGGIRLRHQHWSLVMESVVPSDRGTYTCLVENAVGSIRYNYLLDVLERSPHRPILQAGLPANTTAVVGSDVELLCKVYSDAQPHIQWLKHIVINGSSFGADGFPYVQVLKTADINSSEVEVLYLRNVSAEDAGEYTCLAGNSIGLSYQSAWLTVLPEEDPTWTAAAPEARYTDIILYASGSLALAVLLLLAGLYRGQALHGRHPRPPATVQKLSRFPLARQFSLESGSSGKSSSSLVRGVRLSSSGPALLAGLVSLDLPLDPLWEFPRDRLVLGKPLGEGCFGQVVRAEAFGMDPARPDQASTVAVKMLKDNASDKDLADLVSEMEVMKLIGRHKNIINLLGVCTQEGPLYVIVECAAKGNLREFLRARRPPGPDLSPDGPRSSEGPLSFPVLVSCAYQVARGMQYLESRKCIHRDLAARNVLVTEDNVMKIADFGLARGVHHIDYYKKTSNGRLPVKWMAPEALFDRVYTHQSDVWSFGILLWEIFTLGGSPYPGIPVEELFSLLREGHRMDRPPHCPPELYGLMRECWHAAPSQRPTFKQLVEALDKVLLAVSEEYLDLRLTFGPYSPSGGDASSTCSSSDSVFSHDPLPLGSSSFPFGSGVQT
Sequence of Tyrosine-protein kinase Fgr (Homo sapiens) (P09769 2-529 limits assumed): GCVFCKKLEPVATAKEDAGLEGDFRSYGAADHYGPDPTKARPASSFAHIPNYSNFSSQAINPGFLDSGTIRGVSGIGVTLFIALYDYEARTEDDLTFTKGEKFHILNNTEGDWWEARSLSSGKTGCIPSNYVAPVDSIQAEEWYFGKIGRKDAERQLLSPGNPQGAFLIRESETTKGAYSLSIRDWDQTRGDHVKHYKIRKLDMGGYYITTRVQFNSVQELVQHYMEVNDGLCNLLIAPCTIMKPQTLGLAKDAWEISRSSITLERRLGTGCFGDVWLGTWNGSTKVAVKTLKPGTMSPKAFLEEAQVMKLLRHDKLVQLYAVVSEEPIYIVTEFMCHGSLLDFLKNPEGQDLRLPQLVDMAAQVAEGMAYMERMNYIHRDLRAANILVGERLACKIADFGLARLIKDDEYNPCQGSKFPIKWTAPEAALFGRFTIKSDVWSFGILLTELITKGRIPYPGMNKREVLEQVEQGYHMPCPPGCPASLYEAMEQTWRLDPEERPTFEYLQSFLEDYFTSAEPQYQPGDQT
Sequence of Non-receptor tyrosine-protein kinase TYK2 (Homo sapiens) (P29597 whole entry): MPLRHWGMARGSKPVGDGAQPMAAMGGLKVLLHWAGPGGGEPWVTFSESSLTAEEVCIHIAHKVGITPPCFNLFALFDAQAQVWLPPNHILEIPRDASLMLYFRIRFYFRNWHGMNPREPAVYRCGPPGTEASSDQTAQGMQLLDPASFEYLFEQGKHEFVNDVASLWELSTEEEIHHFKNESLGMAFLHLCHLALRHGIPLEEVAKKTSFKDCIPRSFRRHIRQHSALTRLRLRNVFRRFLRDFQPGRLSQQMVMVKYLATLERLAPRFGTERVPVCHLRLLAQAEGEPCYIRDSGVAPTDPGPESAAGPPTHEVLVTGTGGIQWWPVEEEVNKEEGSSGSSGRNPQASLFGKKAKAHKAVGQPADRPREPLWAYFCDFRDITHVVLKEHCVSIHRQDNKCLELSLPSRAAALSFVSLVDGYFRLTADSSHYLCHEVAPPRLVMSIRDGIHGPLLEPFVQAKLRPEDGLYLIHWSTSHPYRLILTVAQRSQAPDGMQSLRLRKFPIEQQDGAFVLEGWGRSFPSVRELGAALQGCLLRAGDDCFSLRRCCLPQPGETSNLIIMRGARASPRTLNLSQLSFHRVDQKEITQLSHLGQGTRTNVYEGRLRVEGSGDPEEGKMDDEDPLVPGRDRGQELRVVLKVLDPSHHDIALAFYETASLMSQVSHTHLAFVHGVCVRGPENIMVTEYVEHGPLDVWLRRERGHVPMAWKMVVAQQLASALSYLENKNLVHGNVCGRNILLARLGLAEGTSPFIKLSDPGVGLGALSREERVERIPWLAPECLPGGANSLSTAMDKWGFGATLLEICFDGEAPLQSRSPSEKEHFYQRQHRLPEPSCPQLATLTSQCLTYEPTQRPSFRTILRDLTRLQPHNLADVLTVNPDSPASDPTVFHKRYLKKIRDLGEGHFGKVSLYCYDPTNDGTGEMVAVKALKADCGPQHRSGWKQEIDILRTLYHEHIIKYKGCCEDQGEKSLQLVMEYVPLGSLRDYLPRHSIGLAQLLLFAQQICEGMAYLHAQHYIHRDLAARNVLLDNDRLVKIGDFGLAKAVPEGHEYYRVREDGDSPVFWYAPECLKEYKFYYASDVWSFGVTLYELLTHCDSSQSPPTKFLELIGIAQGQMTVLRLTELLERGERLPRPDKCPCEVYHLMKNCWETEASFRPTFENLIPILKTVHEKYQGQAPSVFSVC

As to `[O-][S+]1CCN(Cc2ccc(-c3ccc4ncnc(Nc5ccc(OCc6ccccc6)c(F)c5)c4c3)o2)CC1`, the inhibition in test [1] was 0.02%; in test [2], 0.4%; in [3], 9.74%; in test [4], 1.64%; in test [5], -1.13%; in test [6] it was -0.1%. The inhibition in test [7] is 2.1%; in test [8], -4.8%; in test [9] it was -3.99%; in test [10], 1.34%.

As to `O=C1Nc2ccc(C(=O)c3ccco3)cc2C1=Cc1cc(Cl)c(O)c(Cl)c1`, the inhibition in [1] came out at 7.04%; in [2], 2.46%; in test [3], 11.6%; in test [4], 1.07%; in test [5], 4.42%; in test [6], 1.69%. Also, the inhibition in test [7] was found to be 12.7%; in test [8] it was 4.82%; in test [9] it was 26.4%; in test [10], 1.96%.

In the case of `CCn1c(-c2nonc2N)nc2c(C#CC(C)(C)O)nc(CN3CCCC3)cc21`, the inhibition in test [1] was 1.16%; in test [2], -1.03%; in test [3], 3.81%; in test [4], -1.48%; in test [5], 3.78%; in test [6], -1.67%. Besides, the inhibition in [7] is -0.42%; in [8], -4.71%; in [9], -0.89%; in test [10], 0.06%.

For `COc1ccc(COc2ccc(Cc3cnc(N)nc3N)cc2OC)cc1`, the inhibition in test [1] is 3.16%; in [2] it was -0.01%; in test [3], 4.25%; in test [4] it was 1.03%; in [5], 2.11%; in [6], -1.11%. The inhibition is 1.13% in [7], -4.6% in test [8], 0.26% in test [9] and 0.79% in [10].

As to `Cc1cc(O)cc(C)c1/C=C/c1cncc(-c2nn[nH]n2)c1`, the inhibition came to 0.95% in test [1]; 9.4% in [2]; 51.5% in test [3]; 3.27% in test [4]; 5.69% in [5]; 2.5% in test [6]. Moreover, the inhibition in test [7] is 4.37%; in test [8], -2.23%; in [9], -2.7%; in [10], 3.72%.

For `CCN1CCC(CC(=O)Nc2n[nH]c3nc(-c4cccs4)c(Br)cc23)CC1`, the inhibition in test [1] is 1.97%; in test [2], -0.94%; in [3], 0.5%; in [4] it was 0.44%; in test [5], 3.83%; in [6] it was -0.9%. For the same compound, the inhibition in [7] is 9.19%; in [8] it was 3.26%; in test [9], 2.37%; in [10] it was -1.49%.

With `O=C1NC(=O)C(c2ccc(Cl)cc2)=C1Nc1ccc(Cl)c(C(=O)O)c1`, the inhibition is 1.95% in test [1]; 0.15% in test [2]; 2.1% in test [3]; 0.79% in test [4]; 2.99% in [5]; -0.57% in test [6]. Also, the inhibition is 1.93% in [7], -7.38% in test [8], 0.43% in [9] and -0.81% in [10].

For the compound `CS(=O)(=O)Nc1ccc(N/C=C2\C(=O)Nc3ccccc32)cc1`, the inhibition in test [1] turned out to be 5.07%; in test [2] it was 1.13%; in [3], 15%; in [4] it was 4.31%; in test [5], 20.8%; in test [6], 18.4%. The inhibition was 74.1% in test [7], 18.7% in test [8], 9.24% in test [9] and -2.18% in [10].

On to `COc1ccc(-c2coc3ncnc(N)c23)cc1`, for which the inhibition in [1] is 1.55%; in test [2] it was 0.55%; in test [3], 5.25%; in [4] it was -1.7%; in [5], 2.37%; in test [6], 2.97%. The inhibition was 4.59% in test [7], 3.34% in test [8], -3.97% in test [9] and 2.29% in test [10].

Take `Nc1nc(-c2ccccn2)c(-c2ccc3ncccc3n2)s1`: the inhibition in test [1] came out at 0.28%; in test [2], 1.09%; in [3], 2.08%; in test [4], 0.57%; in [5], 5.82%; in test [6] it was 8.03%. Further, the inhibition is 2.99% in [7], -0.61% in [8], -1.33% in test [9] and 1.89% in [10].

On to `Nc1ncnc2occ(-c3ccc(NC(=O)Nc4cccc(C(F)(F)F)c4)cc3)c12`, for which the inhibition in [1] stood at 13.3%; in [2], 3.07%; in [3], 25.1%; in test [4], 56%; in test [5], 91%; in test [6] it was 85.3%. The inhibition is 93.9% in test [7], 18.4% in test [8], -3.79% in test [9] and 3.18% in test [10].

`CC1=C(C(=O)Nc2ccc3[nH]ncc3c2)C(c2ccc(F)cc2)NC(=O)N1` (stereo not given): the inhibition in test [1] was 7.73%; in test [2] it was 0.15%; in test [3], 0.7%; in test [4] it was -0.38%; in test [5], 2.35%; in [6] it was 0.82%. Also, the inhibition is 0.62% in [7], -0.62% in test [8], 26.3% in test [9] and 1.55% in test [10].

On to `CS(=O)(=O)CCNCc1ccc(-c2ccc3ncnc(Nc4ccc(OCc5ccccc5)c(Cl)c4)c3c2)o1`, for which the inhibition was 0.28% in test [1]; 2.49% in [2]; 11.5% in [3]; -0.51% in test [4]; 0.52% in [5]; 1.48% in test [6]. In addition, the inhibition is 2.75% in test [7], -3.65% in [8], 1.7% in [9] and 0.02% in test [10].

As for `CCn1c(-c2nonc2N)nc2cncc(C(=O)N3CCNCC3)c21`, the inhibition was 2.67% in test [1]; 1.29% in [2]; 2.57% in test [3]; 0.7% in [4]; 2.54% in test [5]; 5.99% in test [6]. The inhibition in test [7] was 4.6%; in test [8] it was -1.23%; in [9], -2.3%; in test [10], 1.84%.

With `N#Cc1c(NC(=O)c2cccc3ccccc23)sc2c1CCCC2`, the inhibition in test [1] is -0.35%; in test [2], 1.53%; in [3], 5.24%; in test [4], -0.49%; in [5], 0.41%; in [6] it was 2.28%. For the same compound, the inhibition in test [7] is 2.23%; in [8], 3.1%; in test [9], -3.92%; in test [10] it was 2.98%.

In the case of `CCCN1CCC(Oc2cc(Nc3nc(Nc4cccc(F)c4C(N)=O)c4cc[nH]c4n3)c(OC)cc2Cl)CC1`, the inhibition was 1.48% in test [1]; 0.61% in [2]; 4.19% in test [3]; -0.02% in test [4]; 2.7% in test [5]; 0.23% in test [6]. Besides, the inhibition in test [7] is 2.55%; in test [8], -3.12%; in test [9] it was 0.45%; in [10], -0.27%.
